HBB splice mod – modulators of hemoglobin beta chain splicing | HBB splicing reporter cell assay, activation; EGFP reporter with mutant IVS2-654 intron; response scale: normalised to 500 nM splice-correcting PNA | Potency, µM (series often up to 46.1 µM), without a hit: at the highest dose activation, actives largely listed as activators | 0.06% of 65,000 active | AID 925; further: potency means the concentration at half of the fitted maximal effect; 0% is about no effect
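HeLa cells stably expressing EGFP interrupted by mutant beta-globin intron 2 (IVS2-654), 500/well in 2% FCS. Treated with compound for 2 days at 37C. Splicing correction scored as total well GFP intensity (488 nm excitation, 500-520 nm emission); 500 nM antisense PNA served as control.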
Epigenetic mod – epigenetic GFP locus derepression in mouse cells. mouse C127i GFP locus derepression, cytometry, 30 h. Potency, µM (doses to about 46.1 µM), for the others: at the top dose GFP derepression (activation). 0.09% of 68,000 active. AID 597; further: % of control where 0% means no effect
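Murine C127i mammary cells carrying a silenced, stably integrated CMV-driven GFP reporter were treated with compound for 30 hours at 37 C. After PBS washes, GFP-positive cells were counted by laser-scanning microplate cytometry.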
Hsp90 Hop PPI – changes Hsp90-Hop TPR2A binding signal, up or down; Potency, µM (series often up to 57 µM), without a hit: at the top dose activity change, negative = inhibition; AlphaScreen TPR2A-His6 binding biotin-Hsp90 C-terminal peptide; 0.44% of 71,000 active; active means well fitted curve in either direction with a large enough effect; inconclusive means small, poorly fitted or top-dose-only effect, or another doubt; further: potency means the concentration at half of the fitted maximal effect; on the % scale 0 is the no-effect control and ±100 the full control effect
Tau fil binding – tau filament binding; 2% of 71,000 active; recombinant tau filaments, thioflavin S fluorescence, 15 h; filaments grown with octadecylsulfate alongside compound; Potency, µM (highest dose often 57.1 µM), inactives show at the highest dose activity change, negative = inhibition; AID 596; P10636;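 further: potency means the concentration at half of the fitted maximal effect; on the % scale 0 is the no-effect control and ±100 the full control effect; actives lower thioflavin S fluorescence by blocking filaments or displacing dye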
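Recombinant tau protein (human, 1 uM final) plus 30 uM ODS in HEPES pH 7.4 with NaCl, DTT and thioflavine S. Compound present from the start; fluorescence at 510 nm after 15 h, 37 C.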
Ub-GFP proteasome – inhibits proteasome, raising ubiquitin-GFP reporter fluorescence. Ubiquitin-GFP reporter cells, proteasome inhibition, GFP fluorescence; response scale: untreated = 0%, 10 µM MG-132 = 100%. AID 526. Potency, µM (series often up to 45.9 µM), inactives show top-dose activation (GFP accumulation), most hits filed as activators. 67,000 tested, under 10 active; active means well fitted activation curve with a large enough effect, not every such curve was filed as active; inconclusive means small, poorly fitted or top-dose-only effect, or another doubt; inactive means no such curve, though single readings can be large or run the other way; further: potency means the concentration at half of the fitted maximal effect
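Reporter cells (U2OS, ubiquitin-G76V-GFP fusion) are plated overnight, then treated 4 hr at 37 °C with compound titrations from 46 uM down to 2.9 nM. Activity is scaled against untreated cells and 10 uM MG-132.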
ERK AVP inh – vasopressin-driven ERK pathway inhibition | HEK293-V1b, vasopressin-stimulated pERK AlphaScreen | Potency, µM (top dose mostly 57.5 µM), for inactives: top-dose activity, negative = inhibition, most hits filed as inhibitors | 0.99% of 72,000 active | AID 995; further: potency means the concentration at half of the fitted maximal effect; on the % scale 0 is the no-effect control and ±100 the full control effect; nearly all actives have a fitted effect of over 55% in size
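V1b-HEK293 cells; cpd 30 min 37C; 25 nM vasopressin 5 min; lyse 10 min; AlphaScreen beads 5 hr RT. Normalized to DMSO basal and 25 nM vasopressin; AC50 by Hill fit.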
Numbers without * were called inactive; i = inactive; ? = inconclusive; nt = no result shown; [ ] = dose if it differs, or a comment. Rows were chosen to be rich in hits. Some 3% of all compounds tested hit in one or more screens of this group. Unless noted, the call rests on the fitted dose curve; in most records, active means well fitted curve in the direction sought with a large enough effect; inconclusive means small, poorly fitted or top-dose-only effect, or another doubt; inactive means no such curve, though single readings can be large; an effect the other way counts as inactive or inconclusive.

SMILES	HBB splice mod	Epigenetic mod	Hsp90 Hop PPI	Tau fil binding	Ub-GFP proteasome	ERK AVP inh
Cc1cccc(C)c1NC(=O)Cn1cnc2c(=O)n(C)c(=O)n(C)c21	-1.4%	0.0%	0.4%	5.1%	-7.0%	8.2%
CCOC(=O)CN1CC23C=CC(O2)C(C(=O)Nc2cc(OC)ccc2OC)C3C1=O (stereo unspecified)	0.0%	0.0%	-3.6%	12.6µM*	9.2%	-18.8%
O=C(Nc1ccc(Nc2ccc3c(c2)C(=O)c2ccccc2C3=O)c2c1C(=O)c1ccccc1C2=O)c1ccccc1	2.6%[9.22 µM]	-2.2%[9.22 µM]	?	3.98µM*	-5.2%[9.17 µM]	-9.0%[11.5 µM]
O=C1c2ccccc2C(=O)C1c1ccc2ccccc2n1	-1.0%	-6.0%[20.6 µM]	?	0.631µM*	nt	?
CC(=O)N1CCN(c2ccc(NCc3ccc(F)cc3)cc2)CC1	-0.3%	2.3%	-10.6%	?	1.7%	-5.8%
Oc1c(CN2CCCCC2)cc(Br)c2cccnc12	-1.1%	3.16µM*	3.16µM*	-28.1%	22.1%	5.9%
O=C(COc1ccccc1)N1CCN(c2nnc(-c3ccccc3)c3ccccc23)CC1	-1.7%	-2.6%	-8.0%	0.5%	-19.7%	-16.1%
Cc1cccn2c(=O)c3cc(C(=O)NCc4ccco4)c(=N)n(C(C)C)c3nc12	-1.3%	-1.6%	-6.7%	90.3%	1.9%	-15.6%
O=c1c(-c2ccc(F)cc2)nc2cnc(Oc3ccccc3)nc2n1C[C@H]1CCCO1	-0.1%	2.7%[9.22 µM]	14.3%	20µM*	-0.9%	-18.2%
O=C(Cn1nnc2c(cnn2-c2ccc(F)cc2)c1=O)OC1CCCCC1	nt	-1.2%	?	20µM*	-2.0%	7.4%
O=C(NCCN1CCOCC1)c1cc(-c2ccc(O)cc2)on1	-0.2%	3.4%	-2.5%	8.9%	-10.2%	-17.8%
CCOC(=O)C1CSC(Cc2ccc(OCc3ccc([N+](=O)[O-])cc3)cc2)N1 (stereo unspecified)	-0.7%	nt	nt	nt	nt	-22.0%
COC(=O)C(C#N)c1nc2ccccc2nc1N1CCCC1 (stereo unspecified)	1.3%	0.0%	-22.8%	15.8µM*	0.0%	?
COc1cc(-n2c3nc4ccccc4nc3c3c(=O)n(Cc4ccco4)cnc32)cc(OC)c1OC	nt	-1.6%[20.6 µM]	nt	nt	nt	nt
Nc1ncnc2c1nc(Br)n2[C@@H]1O[C@H]2COP(=O)(O)O[C@@H]2[C@H]1O	0.5%	-2.2%	-1.3%	-4.7%	-8.0%	5.6%
COc1ccc2nc(N3CCCC3)c(C#N)cc2c1	nt	10.5%	25.1µM*	i	3.7%	76.0%
CC(=O)c1c(C)[nH]c(C(=O)OCCCCN2C(=O)c3ccccc3C2=O)c1C	-0.3%[57.5 µM]	-2.9%	-0.4%	-1.5%	3.1%	12.6µM*
Cc1cccn2c(=O)c3cc(C(=O)NCc4ccco4)c(=N)n(CCc4ccccc4)c3nc12	-0.7%	17.3%	-4.7%	1.58µM*	1.7%	-12.6%
c1ccc(-c2cnc(CSc3ncnc4sccc34)o2)cc1	-0.3%[57.5 µM]	0.9%	4.7%	-13.0%	-4.0%	31.6µM*
COc1ccc2nc(SCC(=O)N3CCCCCC3)c(C#N)cc2c1	nt	3.5%	5.7%	1.0%	2.6%	9.7%
Cc1cccc(NC(=O)c2cc(-c3ccco3)nc3ccccc23)n1	0.6%[57.5 µM]	4.3%	1.6%	62.8%	-1.0%	-11.6%
COc1ccc2nc(N3CCCCC3)c(C#N)cc2c1	nt	-2.3%	25.1µM*	i	5.7%	102.5%
C=CCOC(=O)C(C#N)c1nc2ccccc2nc1N1CCN(Cc2ccc3c(c2)OCO3)CC1 (stereo unspecified)	0.3%[0.369 µM]	0.8%	-15.9%	1.26µM*	nt	?
Oc1ccc(Br)cc1-c1nc2cnccn2c1NC1CCCC1	-2.7%	1.0%	1.1%	32.6%	2.9%	31.6µM*
O=[N+]([O-])c1ccc2ncccc2c1CCc1c([N+](=O)[O-])ccc2ncccc12	4.2%[9.22 µM]	3.4%[9.22 µM]	-1.9%[11 µM]	-13.9%[11.4 µM]	-1.5%[9.17 µM]	-14.2%[11.5 µM]
COc1cccc(Nc2ncc3nc(-c4ccccc4)c(=O)n(C[C@H]4CCCO4)c3n2)c1	4.9%	1.8%[9.22 µM]	12.6µM*	439.9%	-1.7%	-2.2%
